Sampled rows, rich in hits. Any-hit rate of the full collection: about 3.1%.
TROY NFkB inh: inhibitors of TROY-driven NF-kB signaling, primary screen, Q293 LMP1-TROYcd cells, NF-kB luciferase, uHTS | Q293 LMP1-TROYcd NF-kB luciferase reporter, 4 h | 0.98% of 360,000 active | inhibition, % at 10 µM;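 active means compounds whose plate-normalised and pattern-corrected inhibition of the luciferase reporter signal at the single screening dose is 50% or more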
LMP1 NFkB inh: EBV LMP1-driven NF-kappaB luciferase reporter inhibitors, primary screen, cell-based, luminescence, single point. LMP1-induced NF-kappaB luciferase reporter cells. inhibition, % at 12.5 µM. 0.69% of 350,000 active; in the data active means inhibition above about 41%; inconclusive means no clear call, values can overlap the other calls
TWEAK Fn14 block: inhibitors of TWEAK-Fn14 signaling, primary screen, luciferase reporter cells, uHTS. TWEAK-stimulated Fn14 reporter cells, luciferase luminescence, 8 h. inhibition, % at 10 µM. 2% of 360,000 active. AID 1159606, 2016; in the data active means inhibition above about 50%
LGR2 antag: inhibitors of bursicon-induced LGR2 CRE-luciferase signal, primary screen, cell-based, HEK293, CRE-luciferase reporter, bursicon stimulation. Drosophila bursicon receptor LGR2 (rickets). bursicon-stimulated, 4 h. inhibition, % at 9.99 µM. 0.35% of 380,000 active. AID 720647, 2013;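 active means drop in luminescence signal, shown as inhibition above about 50% in the replicate tests, limit read from the data, passing the limit was not always enough; inconclusive means probably only some replicates passing the limit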;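 further: agonist challenge used bursicon conditioned medium at about half maximal strength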
EWS-Fli block: EWS/Fli-driven NR0B1 reporter inhibitors, primary screen, A673 cells, NR0B1 luciferase, luminescence, MLPCN library; viability-normalised; inhibition, % at 12.6 µM; 0.67% of 350,000 active; AID 651661, 2012;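 active means mean inhibition of at least 50% after viability correction, with every replicate also passing that limit; inconclusive means mean reaches 50% but only one of two replicates passes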;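 further: firefly luciferase signal divided by Alamar Blue viability fluorescence both relative to DMSO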
PAX8 reporter: inhibitors of PAX8-driven TPO luciferase reporter, primary screen, RMG-I cells, single concentration | inhibition, % at 12.6 µM | 1.2% of 360,000 active | SteadyGlo, 24 h | AID 652154, 2013;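 active means mean replicate inhibition at least 60% with every replicate also reaching 60%; inconclusive means only one of the two criteria is met; inactive means mean below 60% and not all replicates reaching 60%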;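 further: luciferase light reporting Pax8 driven TPO promoter activity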
Large screens that a line does not name were inactive; ! = not confirmed by another sample.

CCOc1ccc2nc(NC(=O)CN3CCC(n4nnc5cc(F)ccc54)CC3)sc2c1	TROY NFkB inh 57 (no result: LGR2 antag, EWS-Fli block)
C[C@H](NCc1c[nH]c2ccccc12)c1ccccc1	LMP1 NFkB inh 80.5
COCC(=O)N(C)C[C@@H]1Oc2cc(C#CC3CCCC3)ccc2S(=O)(=O)N([C@@H](C)CO)C[C@H]1C	none (no result: TROY NFkB inh, LMP1 NFkB inh, TWEAK Fn14 block, PAX8 reporter)
Cc1cn(-c2cc(C(=O)Nc3ccc(C)c(NC(=O)C(=O)c4c[nH]c5ccccc45)c3)cc(C(F)(F)F)c2)cn1	TWEAK Fn14 block 52!
COc1ccc(S(=O)(=O)N(C)CC(=O)NCc2ccc3c(c2)OCO3)cc1	none
C[C@@H]1CN([C@H](C)CO)C(=O)c2cc(NC(=O)Nc3ccc(C(F)(F)F)cc3)ccc2O[C@@H](C)CCCCO[C@H]1CN(C)Cc1ccc(Cl)c(Cl)c1	PAX8 reporter 91 (no result: TROY NFkB inh, LMP1 NFkB inh, TWEAK Fn14 block)
COc1ccc(Nc2nc(-c3ccccc3)nc3ccccc23)cc1	none
CN(C)CC#Cc1ccc([C@H]2[C@H](CO)N3CCCCN(C(=O)C4CC4)C[C@@H]23)cc1	none (no result: TROY NFkB inh, LMP1 NFkB inh, TWEAK Fn14 block, LGR2 antag)
COc1c(Cl)cc(Cl)cc1/C=C/C(=O)c1ccc(NC(=O)c2cccs2)cc1	TWEAK Fn14 block 79, PAX8 reporter 81 (no result: EWS-Fli block)
CN1c2ccc(-c3ccccc3)cc2[C@@H]2[C@@H](CCN2C(=O)Nc2ccccc2F)[C@@H]1CO	none (no result: TROY NFkB inh, LMP1 NFkB inh, TWEAK Fn14 block)
CCC(=O)Nc1ccc2c(c1)C(=O)N(C)C[C@H](OC)[C@@H](C)CN(C(=O)Cc1ccccn1)[C@H](C)CO2	none (no result: TROY NFkB inh, LMP1 NFkB inh, TWEAK Fn14 block)
CCC(=O)Nc1ccc2c(c1)OC[C@H](C)N(C(C)=O)C[C@@H](C)[C@@H](OC)CN(C)C2=O	none (no result: TROY NFkB inh, LMP1 NFkB inh, TWEAK Fn14 block, PAX8 reporter)
O=C1NC(Cc2ccc(O)cc2)c2nc3cc(F)ccc3c(=O)n2-c2cc(Cl)ccc21 (stereo not drawn)	none (no result: TROY NFkB inh, LMP1 NFkB inh, TWEAK Fn14 block)
Cc1c(C(=O)Nc2ccc3c(c2)OCCO3)sc2nc(-c3ccccc3)cn12	TROY NFkB inh 67, TWEAK Fn14 block 85 (no result: EWS-Fli block, PAX8 reporter)
O=C(CN1CCC(n2nnc3cc(F)ccc32)CC1)NC1CC1	none (no result: LGR2 antag, EWS-Fli block)
O=C(/C=C/c1ccc(Cl)c([N+](=O)[O-])c1)Nc1cccc(NC(=O)c2ccco2)c1	TWEAK Fn14 block 55, LGR2 antag 57
CCNC(=S)Nc1ccc2c(c1)c(=O)n(C)n2Cc1cccc(C(F)(F)F)c1	none (no result: LMP1 NFkB inh)
COc1ccc2cc3c(N)nn(C(=O)C4CCC(C(C)(C)C)CC4)c3nc2c1 (stereo not drawn)	TROY NFkB inh 55, LMP1 NFkB inh 75, TWEAK Fn14 block 90
COC(=O)c1cc(NC(=O)CN(c2cccc(OC)c2)S(=O)(=O)c2ccccc2)ccc1Cl	TWEAK Fn14 block 51
C=CCn1c(SCC(=O)N2CC(=O)Nc3ccccc32)nc2scc(-c3cccs3)c2c1=O	TWEAK Fn14 block 52.1 (no result: LGR2 antag, EWS-Fli block)
Cc1ccc(-n2nnc(-c3nccs3)n2)cc1	TROY NFkB inh 66, LMP1 NFkB inh 58, TWEAK Fn14 block 94, EWS-Fli block 82
CCOC(=O)C1CCN(c2nc3cc(OC)ccc3cc2C#N)CC1	none (no result: LGR2 antag, EWS-Fli block, PAX8 reporter)
O=C(Nc1cccc(NC(=O)c2cccs2)c1)c1ccc([N+](=O)[O-])o1	PAX8 reporter 101
Cc1nn(-c2ccccc2)c(Cl)c1C1C(C#N)=C(N)Oc2n[nH]c(C)c21 (stereo not drawn)	LMP1 NFkB inh 52.6 (no result: LGR2 antag, EWS-Fli block, PAX8 reporter)
Cc1ccccc1Nc1nc(-c2cccnc2)nc2ccccc12	none
Nc1nc(Nc2ccc(Cl)cc2)nc2ccccc12	TWEAK Fn14 block 80 (no result: LGR2 antag, EWS-Fli block, PAX8 reporter)
N#C[C@H]1[C@@H](c2ccc(C3=CCCCC3)cc2)[C@H](CO)N1C(=O)c1ccccn1	LGR2 antag 88 (no result: TROY NFkB inh, LMP1 NFkB inh, TWEAK Fn14 block)
CCCNC(=O)Nc1ccc2c(c1)C(=O)N(C)C[C@H](OC)[C@H](C)CN(CCC)[C@@H](C)CO2	none (no result: TROY NFkB inh, LMP1 NFkB inh, TWEAK Fn14 block)
CCN(CC)S(=O)(=O)c1ccc(C(=O)Nc2ccc(Cc3ccncc3)cc2)cc1	TWEAK Fn14 block 58.1
Cc1c(C(=O)N2CC3(CC(c4cccc(NC(=O)CC(c5ccccc5)c5ccccc5)c4)=NO3)C[C@@H]2C(N)=O)cc([N+](=O)[O-])cc1[N+](=O)[O-] (stereo partly drawn)	PAX8 reporter 65
COc1ccc(S(=O)(=O)N[C@@H]2CC[C@H](CCn3cc(-c4cccc(F)c4)nn3)O[C@H]2CO)cc1	none (no result: TROY NFkB inh, LMP1 NFkB inh, TWEAK Fn14 block)
C/C=C/c1ccc2c(c1)O[C@@H](CN(C)C(=O)c1cnccn1)[C@@H](C)CN([C@@H](C)CO)S2(=O)=O	none (no result: TROY NFkB inh, LMP1 NFkB inh, TWEAK Fn14 block)
Cn1c(SC2=CS(=O)(=O)c3ccccc32)nc2ccccc21	TROY NFkB inh 56, TWEAK Fn14 block 88 (no result: LGR2 antag, EWS-Fli block, PAX8 reporter)
Cc1ccc(NC(=O)C(C)OC(=O)CCNS(=O)(=O)c2ccc(C)cc2)cc1 (stereo not drawn)	PAX8 reporter 69.7
COc1ccccc1NC(=O)N1C[C@@H]2N[C@H](C1)C2c1ccc(-c2ccccc2)cc1 (stereo partly drawn)	none (no result: TROY NFkB inh, LMP1 NFkB inh, TWEAK Fn14 block)
CCN(CC)S(=O)(=O)c1ccc(N=NC2=C(O)CC(C)(C)CC2=O)cc1	none (no result: EWS-Fli block)
CC(C)CC#Cc1ccc2c(c1)O[C@@H](CN(C)Cc1ccncc1)[C@H](C)CN([C@@H](C)CO)S2(=O)=O	PAX8 reporter 87 (no result: TROY NFkB inh, LMP1 NFkB inh, TWEAK Fn14 block)
CCC(CO)Nc1ncnc2c1cnn2-c1ccc(Cl)cc1 (stereo not drawn)	TROY NFkB inh 73, TWEAK Fn14 block 68
CO[C@@H]1CN(C)C(=O)c2cc(NC(=O)Nc3cccc(Cl)c3)ccc2OC[C@H](C)N(C(=O)Nc2c(C)noc2C)C[C@@H]1C	none (no result: TROY NFkB inh, LMP1 NFkB inh, TWEAK Fn14 block, PAX8 reporter)
CC(C)[C@H](NC(=O)c1ccccc1)C(=O)OCc1nnc(-c2ccccc2)o1	none
COc1ccc(-n2ncc3c(Nc4cccc(C)c4)ncnc32)cc1	none (no result: PAX8 reporter)

Screening data deposited in PubChem BioAssay by several laboratories.
